Screening results as filed in PubChem BioAssay.
An excerpt weighted towards active compounds, which were near 4% of everything screened.
Mtb FBA inh: inhibitors of M. tuberculosis fructose-bisphosphate aldolase; P9WQA3; purified M. tuberculosis FBA, fluorescence read-out; inhibition, % at 1 µM; 360,000 tested, 2.3% active; in the data active means inhibition above about 27%;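 further: 0% = vehicle and 100% = reference inhibitor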
UGM FP inh: Mtb UDP-galactopyranose mutase inhibition | purified UGM, fluorescence polarization probe displacement | P9WIQ1 | inhibition, % at 10 µM | 320,000 tested, 0.06% active; in the data active means inhibition above about 10%, passing the limit was not always enough
GDH-TPI counter: inhibits GDH-TPI coupling enzymes, artifact for Mtb FBA screen | GDH-TPI coupled enzyme counterscreen, NADH absorbance | inhibition, % at 4.8 µM | 360,000 tested, 1.2% active | AID 588335; in the data active means inhibition above about 30%;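 further: 0% = DMSO wells and 100% = wells lacking the enzyme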
Mtb betalactam: beta-lactam sensitization of Mtb H37Rv; inhibition, % at 25 µM; M. tuberculosis H37Rv growth with meropenem, percent inhibition; 330,000 tested, 0.27% active; AID 434955; call rule not given here;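 further: growth measured after seven days incubation then overnight dye step; 0% = bacteria only wells and 100% = bacteria with antibiotic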
Rv3671c protease: inhibits the M. tuberculosis serine protease Rv3671c; inhibition, % at 5.96 µM; 320,000 tested, 0.048% active; AID 2606; in the data active means inhibition above about 38%;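 further: extracellular domain of Rv3671c used as enzyme; 0% = enzyme with DMSO and 100% = no enzyme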
RecA intein inh: blocks M. tuberculosis RecA intein splicing; cell-free RecA intein splicing, fluorescence; AID 2221; P9WHJ3; 290,000 tested, 0.75% active; inhibition, % (no concentration beside the values); in the data active means inhibition above about 30%;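 further: 0% = vehicle wells and 100% = reference inhibitor control wells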
Target sequence (P9WHJ3 whole entry, looked up): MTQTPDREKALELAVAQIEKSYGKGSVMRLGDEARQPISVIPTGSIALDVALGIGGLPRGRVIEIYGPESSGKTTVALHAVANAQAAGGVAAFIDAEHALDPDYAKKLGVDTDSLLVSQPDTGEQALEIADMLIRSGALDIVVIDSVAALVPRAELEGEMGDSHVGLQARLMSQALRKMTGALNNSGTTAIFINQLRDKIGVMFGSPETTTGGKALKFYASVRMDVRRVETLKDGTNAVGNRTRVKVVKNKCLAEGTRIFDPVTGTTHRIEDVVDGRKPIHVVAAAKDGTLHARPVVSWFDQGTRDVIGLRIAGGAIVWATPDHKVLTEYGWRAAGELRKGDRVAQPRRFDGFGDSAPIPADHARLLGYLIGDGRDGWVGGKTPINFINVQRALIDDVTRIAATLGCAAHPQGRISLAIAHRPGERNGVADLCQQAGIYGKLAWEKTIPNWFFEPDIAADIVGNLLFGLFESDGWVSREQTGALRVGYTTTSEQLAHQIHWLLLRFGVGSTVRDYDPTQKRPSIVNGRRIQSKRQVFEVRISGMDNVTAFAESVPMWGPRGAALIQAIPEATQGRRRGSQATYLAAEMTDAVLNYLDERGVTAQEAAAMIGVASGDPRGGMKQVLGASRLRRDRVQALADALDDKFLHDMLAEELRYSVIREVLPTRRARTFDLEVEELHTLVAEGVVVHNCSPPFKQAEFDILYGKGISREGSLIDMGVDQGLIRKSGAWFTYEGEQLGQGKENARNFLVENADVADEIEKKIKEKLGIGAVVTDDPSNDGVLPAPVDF
Active calls of the source: *; i = inactive; ? = inconclusive; / = no result shown; + = active, no number; ! = repeats disagree.

SMILES | Mtb FBA inh | UGM FP inh | GDH-TPI counter | Mtb betalactam | Rv3671c protease | RecA intein inh
COC(=O)C1=CN(Cc2ccc(C)cc2)C=C(C(=O)OC)C1c1ccc(F)c(F)c1 | 3 | 0 | -4 | 4 | 2 | -36
CCCC(C)(C)C(=O)N1CCC1(C)C(=O)NS(=O)(=O)c1cccc(Cl)c1 (stereo not given) | 1 | / | 6 | / | / | /
Cc1ccc(CNC(=O)CN2C(=O)CSc3ccc(S(=O)(=O)N4CCC(C)CC4)cc32)cc1 | 0 | -4 | -7 | -4 | -1 | 1
Cc1cccn2c(=O)c(/C=C(\C#N)C(=O)NC3CCS(=O)(=O)C3)c(N3CCC(C)CC3)nc12 (stereo not given) | 197* | 0 | 11 | 3 | -10 | i
O=C(COc1ccccc1)Nc1cccc(-c2cn3cccnc3n2)c1 | + | -2 | 2 | -17 | 8 | 2
c1ccc2c(c1)NC1(CCCCC1)n1c-2nc2ccccc21 | 153* | -1 | 12 | -8 | 5 | -27
COc1ccc(Cc2nnc(NC(=O)CS(=O)(=O)c3ccccc3)s2)cc1OC | 3 | -3 | 11 | -7 | -4 | /
O=C(c1ccccc1)c1c[nH]c(C(=O)C(Cl)(Cl)Cl)c1 | -1 | -2 | 1 | -3 | -7 | 46*
COc1ccc(N=c2oc3cc(O)ccc3cc2C(=O)NCC2CCCO2)c(OC)c1 (stereo not given) | + | -1 | 32* | ? | -2 | -32
CC(=O)C1=C(O)C(=O)N(Cc2ccccc2)C1c1ccc(Cl)cc1 (stereo not given) | -1 | 0 | 17 | -3 | -8 | 3
COC(=O)C(C)SC1=N/C(=C/c2ccc(-n3cncn3)cc2)C(=O)N1 (stereo not given) | 0 | -1 | 43* | 4 | 5 | 1
CN(C)c1ccc(C=NCCC2(O)CCOC(C)(C)C2)cc1 (stereo not given) | 2 | -1 | 40* | -7 | -12 | -2
CCOC(=O)C1CCN(C(=O)Nc2c(-c3ccccc3)noc2C)CC1 | 1 | -1 | -1 | -7 | -3 | 1
O=C(NCc1ccco1)c1ccccc1O | 10 | 0 | -6 | 2 | / | -2
COc1ccc(-c2nc(=S)c3c(n2CCN2CCOCC2)CC(C)(C)OC3)cc1 | -1 | 1 | 38* | 1 | -14 | 2
COc1cc(/C=N/NC(=O)c2cc3ccccc3[nH]2)ccc1O | -1 | 2 | 41* | -1 | -4 | -1
Oc1ccc(C[C@H]2CNC(=S)N2CC2CCCN2C[C@H](Cc2ccc(O)cc2)N2C[C@H](Cc3ccccc3)N(CCc3ccccc3)C2=S)cc1 (stereo not given in full) | 0 | / | 7 | / | / | /
O=C(N/N=C/c1cccs1)c1cccc(NC(=O)c2ccccc2Cl)c1 | 0 | 2 | 18 | 8 | -8 | 2
CCOC(=O)c1nn(-c2ccccc2)c(=O)c2c(NC(C)=O)scc12 | 2 | -4 | -3 | -2 | -3 | -6
O=C1N=C(N2CCCCC2)S/C1=C\c1ccccc1F | -2 | -2 | 45* | 68 | 6 | -1
CN1/C(=C\C=N\NC(=O)c2cccnc2)C(C)(C)c2ccccc21 | 0 | -3 | 4 | 86 | -3 | -2
N#C/C(=C\Nc1ccccc1O)c1nc2ccccc2o1 | -1 | 3 | 33* | 2 | 4 | 4
CCOC(=O)c1sc2nc(CC(=O)OC)nc(NCC(=O)OC)c2c1C | 126* | 1 | 14 | 6 | -9 | -5
C[C@@H]1CN([C@@H](C)CO)C(=O)CCCn2nncc2CO[C@H]1CN(C)Cc1cccc2c1OCCCO2 | -4 | / | -6 | / | / | /
COC(=O)N(C)c1nc2ccccc2s1 | 0 | 4 | 11 | -11 | 4 | 2
SMILES | Mtb FBA inh | UGM FP inh | GDH-TPI counter | Mtb betalactam | Rv3671c protease | RecA intein inh
O=C(NCCN1CCc2ccccc2C1)Nc1ccc([N+](=O)[O-])cc1 | 2 | 1 | 40* | -12 | 8 | -2
C#Cc1cccc(NC(=O)c2ccc3c(c2)C(=O)N(Cc2cccnc2)C3=O)c1 | 2 | -2 | 11 | -6 | -1 | -2
CC1(C)CC(=O)C(CO)=C(c2cccc3ccccc23)C1=O | -1 | 3 | -8 | -1 | -11 | /
CC(=O)Nc1ccc(S(=O)(=O)N2CCCC2)cc1 | -1 | -2 | 6 | 0 | -4 | 2
CCOc1ccccc1-n1c(O)c(C=Nc2c(C)n(C)n(-c3ccccc3)c2=O)c(=O)[nH]c1=O | 1 | 0 | 18 | 1 | 2 | -2
CC(C)Cn1c(N)c(C(=O)COC(=O)c2nccnc2N)c(=O)n(C)c1=O | + | 2 | 15 | -7 | 3 | /
CC(=O)c1ccc(S(=O)(=O)NCC(=O)Nc2nc3ccccc3[nH]2)cc1 | 1 | 1 | 12 | 0 | 5 | /
CCOc1cc(N2CCOCC2)c(OCC)cc1NC(=O)COC(=O)/C=C/c1ccc(OC(F)F)cc1 | -4 | 0 | 1 | 0 | -2 | -3
O=C1c2c(O)cc(O)cc2O[C@@]12c1c(cc(O)c3c1O[C@H](c1ccc(O)cc1)[C@@H](O)C3)O[C@@H]2c1ccc(O)cc1 | 6 | -2 | 36* | 0 | -11 | -3
CCS(=O)(=O)c1ccc(C=NNc2nc3ccccc3o2)cc1 | -2 | / | 37* | / | / | /
N[C@@H]1CCCC[C@H]1N.O=C(O)C(=O)O.[Pt] | / | 2 | / | 4 | -1 | 50*
CCOC(=O)c1c(N)n(CCOC(=O)c2cccs2)c2nc3ccccc3nc12 | 173* | 2 | 18 | 95 | -193 | -2
CCOc1cc(/C=C2\C(=N)N3N=C(S(=O)(=O)CC)SC3=NC2=O)ccc1OC(=O)c1ccco1 | -1 | -6 | 8 | 4 | -2 | 31*
COC(=O)COc1c(/C=C\c2nc(O)c([N+](=O)[O-])c(=O)[nH]2)cccc1OC | -3 | -2 | 32* | 2 | -5 | 2
O=c1cc(C(F)(F)F)nc(SCc2cccnc2)[nH]1 | -4 | 2 | 3 | ? | 2 | 2
Cc1cccc(CSC(=N)N)c1 | -5 | 4 | 0 | -1 | 4 | -1
Cc1cc(C)cc(N(C(C)C(=O)NCc2ccc3c(c2)OCO3)S(C)(=O)=O)c1 (stereo not given) | -3 | 0 | -5 | 1 | 16 | 1
CC(C)(C)c1ccc(C2C(C#N)=C(N)Oc3n[nH]c(-c4cccnc4)c32)cc1 (stereo not given) | 3 | 0 | 11 | -4 | -26 | 6
CCCS(=O)(=O)c1c(S(=O)(=O)CCC)c2cnccn2c1C(=O)c1ccc(OC)cc1 | -1 | 4 | 10 | 4 | -4 | -3
CC(=O)OC1c2c(ccc3ccc(=O)oc23)OC(C)(C)C1OC(=O)CC(C)C (stereo not given) | 16 | 0 | 11 | 7 | -16 | -1
CC(=O)Nc1cc(-c2cccc(C(=O)NCCN(C)C)c2)cn2c(-c3ccc(C(C)=O)cc3)cnc12 | -2 | / | 12 | / | / | /
Cc1ccccc1-c1cnc(C(O)c2ccc(F)c(F)c2)[nH]1 (stereo not given) | 1 | / | 0 | / | / | /
CCn1c(=N)c(S(=O)(=O)c2ccc(Cl)cc2)cc2c(=O)n3ccccc3nc21 | / | / | / | -10 | 6 | -15
COC(=O)C(NC(=O)c1ccccc1)=C1C=C(C)OC(C)=C1 | -3 | -1 | 31* | 4 | 7 | 0
CC(C)Cn1c(N)c(C(=O)COC(=O)c2ccncc2)c(=O)n(C)c1=O | 7 | 1 | 10 | -5 | -1 | 9
O=C(N/N=C/c1ccc(O)cc1)c1ccc(NC(=O)c2ccccc2Br)cc1 | -4 | 1 | 42* | 88 | -11 | -1
